The source of these data is PubChem BioAssay.

This assay is described as follows: sensitizers of A549 cells to miR-34 induction, primary screen, imaging, A549 dox-inducible miR-34, nuclei and caspase counts (AID 1347080). Further: test concentration not given here. The following applies: A549 miR-34 inducible, Hoechst nuclei count, 48 h; measured here: total cells with miR-34 induction; stronger effect = lower value.
With `N[C@@H](CCC(=O)N[C@@H](CSN=O)C(=O)NCC(=O)O)C(=O)O`, the cell count worked out at 5550.

On to `CCCCC(C)(C)[C@H](O)/C=C/[C@H]1[C@H](O)CC(=O)[C@@H]1CC(=O)CCCCC(=O)O`, for which the cell count was found to be 5680.

Take `CC(C)=CCC/C(C)=C/CC/C(C)=C/CC[C@]1(C)CCc2cc(O)cc(C)c2O1`: the cell count amounted to 5270. On to `CCCCCCCCCC(=O)CC(=O)N[C@H]1CCOC1=O`, for which the cell count worked out at 6050. In the case of `CCCCCCCCCCCCCCCCOC[C@H](COP(=O)([O-])OCC[N+](C)(C)C)SC(C)=O` it was 4720; in that of `CCCCC[C@@H](O)CC[C@H]1[C@H](O)CC(=O)[C@@H]1CCCCCCC(=O)O`, 5350; in that of `CCCCCC/C=C/C=C\CCCCCCCC(=O)O`, 5840. In the case of `CCNC1=N[C@@H]2[C@@H](O)[C@H](O)[C@@H](CO)O[C@@H]2S1` it was 6020; in that of `C[C@@H](O)CCC[C@@H](O)/C=C/[C@@H]1[C@@H](CCCCCCC(=O)O)[C@@H](O)C[C@H]1O`, 5220; in that of `CCCCCC#CCC#CCC#CCCCCCCC(=O)O`, 5730.

As for `CCCCC(C)(C)[C@H](O)/C=C/[C@H]1CCC(=O)[C@@H]1C/C=C\CCCC(=O)O`, the cell count is 6270. `COc1ccc2c(c1)c(CC(=O)NCCc1ccccc1)c(C)n2C(=O)c1ccc(Cl)cc1`: the cell count was 6040.

With `CCCCC/C=C\C/C=C\C/C=C\CCCCCCC(=O)OCC`, the cell count worked out at 6480. In the case of `O=C(O)CCC/C=C\C[C@@H]1[C@@H](CC[C@@H](O)CCc2cccc(C(F)(F)F)c2)[C@H](O)C[C@@H]1O` it was 6330. Under `O=Cc1cccc2[nH]ccc12` stands 6070; under `CCCCCCCCCCCCC/C=C/[C@@H](O)[C@H](CO)NC(=O)CCCCC`, 5840.
